In ChEMBL document CHEMBL2218924, “A broad activity screen in support of a chemogenomic map for kinase signalling research and drug discovery” (Biochem J, 2013):

What was measured:
[1] = target: T1, Testis-specific serine/threonine-protein kinase 2 (Homo sapiens) (UniProt Q96PF2); conditions: at 10 µM
T1 sequence (whole entry): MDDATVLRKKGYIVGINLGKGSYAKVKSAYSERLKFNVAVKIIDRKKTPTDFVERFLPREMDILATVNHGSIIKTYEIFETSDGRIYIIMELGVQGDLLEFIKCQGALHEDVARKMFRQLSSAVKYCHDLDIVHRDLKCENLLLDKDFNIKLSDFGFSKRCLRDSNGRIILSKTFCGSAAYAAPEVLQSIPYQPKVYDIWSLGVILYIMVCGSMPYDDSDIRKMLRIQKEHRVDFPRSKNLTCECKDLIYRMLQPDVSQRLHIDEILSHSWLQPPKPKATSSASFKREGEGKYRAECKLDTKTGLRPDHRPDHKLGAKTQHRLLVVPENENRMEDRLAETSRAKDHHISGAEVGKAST

[2] = target: T2, Tyrosine-protein kinase TXK (Homo sapiens) (UniProt P42681); conditions: at 1 µM
T2 sequence (whole entry): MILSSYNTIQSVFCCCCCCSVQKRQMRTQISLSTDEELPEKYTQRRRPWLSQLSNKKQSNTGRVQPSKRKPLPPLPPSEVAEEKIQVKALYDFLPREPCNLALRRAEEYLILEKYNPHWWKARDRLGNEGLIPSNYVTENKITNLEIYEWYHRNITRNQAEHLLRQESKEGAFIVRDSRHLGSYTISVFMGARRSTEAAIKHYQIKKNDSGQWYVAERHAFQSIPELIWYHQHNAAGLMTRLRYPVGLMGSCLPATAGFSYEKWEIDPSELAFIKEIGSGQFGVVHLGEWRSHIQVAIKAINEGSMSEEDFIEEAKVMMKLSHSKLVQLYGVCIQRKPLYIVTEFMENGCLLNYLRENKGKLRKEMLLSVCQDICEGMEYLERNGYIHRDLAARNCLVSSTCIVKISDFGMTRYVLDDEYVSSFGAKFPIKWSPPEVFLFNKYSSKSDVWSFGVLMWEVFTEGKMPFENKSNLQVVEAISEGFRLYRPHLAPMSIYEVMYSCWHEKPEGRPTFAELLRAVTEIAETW

[3] = target: T2, Tyrosine-protein kinase TXK (Homo sapiens); conditions: at 10 µM
[4] = target: Serine/threonine-protein kinase WNK2 (Homo sapiens) (UniProt Q9Y3S1); conditions: at 1 µM;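 also: residual WNK2 kinase activity expressed as percent of uninhibited control, assayed in MOPS buffer at pH 7.0 containing EDTA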
[5] = target: T3, Tyrosine-protein kinase Tec (Homo sapiens) (UniProt P42680); conditions: at 10 µM
T3 sequence (whole entry): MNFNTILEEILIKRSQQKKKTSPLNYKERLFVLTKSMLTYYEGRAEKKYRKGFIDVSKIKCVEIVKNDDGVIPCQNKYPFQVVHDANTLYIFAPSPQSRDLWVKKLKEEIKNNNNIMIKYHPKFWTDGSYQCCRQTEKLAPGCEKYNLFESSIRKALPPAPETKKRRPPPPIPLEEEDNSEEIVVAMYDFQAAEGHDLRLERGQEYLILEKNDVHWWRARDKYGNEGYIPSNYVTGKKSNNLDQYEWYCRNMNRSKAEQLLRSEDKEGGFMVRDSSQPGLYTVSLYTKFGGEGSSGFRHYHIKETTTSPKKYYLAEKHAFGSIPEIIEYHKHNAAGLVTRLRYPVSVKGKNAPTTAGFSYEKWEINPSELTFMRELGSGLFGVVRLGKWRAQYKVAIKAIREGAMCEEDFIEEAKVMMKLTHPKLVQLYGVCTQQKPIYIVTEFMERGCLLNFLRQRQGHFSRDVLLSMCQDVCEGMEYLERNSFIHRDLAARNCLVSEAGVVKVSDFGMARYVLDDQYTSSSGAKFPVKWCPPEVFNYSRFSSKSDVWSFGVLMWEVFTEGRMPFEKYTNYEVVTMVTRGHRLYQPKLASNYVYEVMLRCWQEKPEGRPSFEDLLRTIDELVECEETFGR

[6] = target: High affinity nerve growth factor receptor (Homo sapiens) (UniProt P04629); conditions: at 1 µM
[7] = target: High affinity nerve growth factor receptor (Homo sapiens) (UniProt P04629); conditions: at 10 µM
[8] = target: BDNF/NT-3 growth factors receptor (Homo sapiens) (UniProt Q16620); conditions: at 1 µM
[9] = target: BDNF/NT-3 growth factors receptor (Homo sapiens) (UniProt Q16620); conditions: at 10 µM
[10] = target: T4, Testis-specific serine/threonine-protein kinase 1 (Homo sapiens) (UniProt Q9BXA7); conditions: at 1 µM
T4 sequence (whole entry): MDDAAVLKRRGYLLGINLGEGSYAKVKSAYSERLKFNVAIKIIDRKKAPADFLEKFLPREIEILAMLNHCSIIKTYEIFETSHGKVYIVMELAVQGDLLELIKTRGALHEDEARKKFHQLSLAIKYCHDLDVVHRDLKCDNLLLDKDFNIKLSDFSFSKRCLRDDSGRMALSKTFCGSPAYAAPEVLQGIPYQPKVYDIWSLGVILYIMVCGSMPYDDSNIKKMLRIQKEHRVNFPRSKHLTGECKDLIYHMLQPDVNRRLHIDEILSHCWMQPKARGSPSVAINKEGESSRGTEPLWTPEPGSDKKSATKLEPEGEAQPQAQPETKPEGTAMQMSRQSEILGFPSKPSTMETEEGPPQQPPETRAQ

[11] = target: T4, Testis-specific serine/threonine-protein kinase 1 (Homo sapiens); conditions: at 10 µM
[12] = target: T5, Serine/threonine-protein kinase ULK2 (Homo sapiens) (UniProt Q8IYT8); conditions: at 1 µM
T5 sequence (whole entry): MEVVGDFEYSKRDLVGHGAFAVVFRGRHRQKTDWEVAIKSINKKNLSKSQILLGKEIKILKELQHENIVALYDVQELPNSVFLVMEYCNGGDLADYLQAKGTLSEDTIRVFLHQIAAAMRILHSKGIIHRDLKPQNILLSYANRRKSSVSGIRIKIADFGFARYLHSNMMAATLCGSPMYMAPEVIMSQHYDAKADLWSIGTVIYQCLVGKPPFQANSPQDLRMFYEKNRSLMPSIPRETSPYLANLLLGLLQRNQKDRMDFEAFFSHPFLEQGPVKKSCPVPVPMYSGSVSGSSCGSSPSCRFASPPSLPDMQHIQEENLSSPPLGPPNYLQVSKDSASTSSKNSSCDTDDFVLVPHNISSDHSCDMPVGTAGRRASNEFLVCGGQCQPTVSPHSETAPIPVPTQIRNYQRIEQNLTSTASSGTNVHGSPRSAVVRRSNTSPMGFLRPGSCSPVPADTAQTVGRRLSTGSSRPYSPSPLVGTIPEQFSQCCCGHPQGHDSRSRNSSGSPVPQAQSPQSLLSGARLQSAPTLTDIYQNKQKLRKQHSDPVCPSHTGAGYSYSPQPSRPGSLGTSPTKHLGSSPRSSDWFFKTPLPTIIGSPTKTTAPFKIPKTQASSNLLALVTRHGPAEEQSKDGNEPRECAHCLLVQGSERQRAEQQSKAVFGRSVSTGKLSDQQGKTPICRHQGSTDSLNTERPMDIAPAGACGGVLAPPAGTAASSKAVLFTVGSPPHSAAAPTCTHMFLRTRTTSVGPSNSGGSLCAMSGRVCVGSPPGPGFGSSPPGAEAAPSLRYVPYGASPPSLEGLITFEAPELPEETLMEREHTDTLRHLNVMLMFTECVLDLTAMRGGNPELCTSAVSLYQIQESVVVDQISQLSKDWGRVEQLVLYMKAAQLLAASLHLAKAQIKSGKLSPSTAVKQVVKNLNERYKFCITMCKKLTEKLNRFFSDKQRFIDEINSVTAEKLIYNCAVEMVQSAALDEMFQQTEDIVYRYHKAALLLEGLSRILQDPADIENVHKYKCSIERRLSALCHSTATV

[13] = target: T5, Serine/threonine-protein kinase ULK2 (Homo sapiens); conditions: at 10 µM
[14] = target: T6, Serine/threonine-protein kinase ULK3 (Homo sapiens) (UniProt Q6PHR2); conditions: at 1 µM
T6 sequence (whole entry): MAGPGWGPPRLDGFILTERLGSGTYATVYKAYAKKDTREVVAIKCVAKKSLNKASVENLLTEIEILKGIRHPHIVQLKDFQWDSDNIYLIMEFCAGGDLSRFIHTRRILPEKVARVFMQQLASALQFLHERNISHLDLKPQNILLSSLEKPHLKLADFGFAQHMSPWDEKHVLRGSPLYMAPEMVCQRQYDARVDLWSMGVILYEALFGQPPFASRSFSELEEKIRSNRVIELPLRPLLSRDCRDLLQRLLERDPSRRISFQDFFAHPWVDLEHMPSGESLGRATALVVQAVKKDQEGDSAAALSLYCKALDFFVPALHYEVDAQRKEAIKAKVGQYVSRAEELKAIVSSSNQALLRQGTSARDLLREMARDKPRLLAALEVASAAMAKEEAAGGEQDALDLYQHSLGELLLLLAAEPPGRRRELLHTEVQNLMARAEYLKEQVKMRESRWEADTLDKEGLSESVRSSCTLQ

[15] = target: T6, Serine/threonine-protein kinase ULK3 (Homo sapiens); conditions: at 10 µM
[16] = target: Angiopoietin-1 receptor (Homo sapiens) (UniProt Q02763); conditions: at 1 µM
[17] = target: Angiopoietin-1 receptor (Homo sapiens) (UniProt Q02763); conditions: at 10 µM
[18] = target: Serine/threonine-protein kinase VRK2 (Homo sapiens) (UniProt Q86Y07); conditions: at 10 µM
[19] = target: T3, Tyrosine-protein kinase Tec (Homo sapiens); conditions: at 1 µM
[20] = target: Serine/threonine-protein kinase VRK2 (Homo sapiens) (UniProt Q86Y07); conditions: at 1 µM

Sequence of BDNF/NT-3 growth factors receptor (Homo sapiens) (Q16620 32-822 limits assumed): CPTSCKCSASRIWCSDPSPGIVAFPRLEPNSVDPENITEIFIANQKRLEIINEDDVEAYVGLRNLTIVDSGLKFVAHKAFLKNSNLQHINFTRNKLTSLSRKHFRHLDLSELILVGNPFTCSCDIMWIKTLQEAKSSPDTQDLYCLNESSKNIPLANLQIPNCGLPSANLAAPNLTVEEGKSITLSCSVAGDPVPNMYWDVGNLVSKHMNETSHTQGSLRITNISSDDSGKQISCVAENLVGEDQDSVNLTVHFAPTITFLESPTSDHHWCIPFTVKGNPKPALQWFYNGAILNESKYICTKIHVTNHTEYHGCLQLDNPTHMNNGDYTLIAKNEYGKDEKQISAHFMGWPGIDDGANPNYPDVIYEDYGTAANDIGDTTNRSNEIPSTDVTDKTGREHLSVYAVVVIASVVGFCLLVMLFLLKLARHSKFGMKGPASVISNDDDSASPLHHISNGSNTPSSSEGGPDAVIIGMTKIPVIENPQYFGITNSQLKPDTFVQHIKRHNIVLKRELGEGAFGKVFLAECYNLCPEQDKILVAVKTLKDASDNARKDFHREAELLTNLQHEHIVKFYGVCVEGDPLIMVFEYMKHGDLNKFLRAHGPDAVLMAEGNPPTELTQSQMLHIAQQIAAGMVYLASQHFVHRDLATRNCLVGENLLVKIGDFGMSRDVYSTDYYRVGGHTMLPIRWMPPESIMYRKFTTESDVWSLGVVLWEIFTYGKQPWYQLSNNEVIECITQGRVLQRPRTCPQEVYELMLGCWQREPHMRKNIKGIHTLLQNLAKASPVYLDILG
Sequence of Serine/threonine-protein kinase VRK2 (Homo sapiens) (Q86Y07 whole entry): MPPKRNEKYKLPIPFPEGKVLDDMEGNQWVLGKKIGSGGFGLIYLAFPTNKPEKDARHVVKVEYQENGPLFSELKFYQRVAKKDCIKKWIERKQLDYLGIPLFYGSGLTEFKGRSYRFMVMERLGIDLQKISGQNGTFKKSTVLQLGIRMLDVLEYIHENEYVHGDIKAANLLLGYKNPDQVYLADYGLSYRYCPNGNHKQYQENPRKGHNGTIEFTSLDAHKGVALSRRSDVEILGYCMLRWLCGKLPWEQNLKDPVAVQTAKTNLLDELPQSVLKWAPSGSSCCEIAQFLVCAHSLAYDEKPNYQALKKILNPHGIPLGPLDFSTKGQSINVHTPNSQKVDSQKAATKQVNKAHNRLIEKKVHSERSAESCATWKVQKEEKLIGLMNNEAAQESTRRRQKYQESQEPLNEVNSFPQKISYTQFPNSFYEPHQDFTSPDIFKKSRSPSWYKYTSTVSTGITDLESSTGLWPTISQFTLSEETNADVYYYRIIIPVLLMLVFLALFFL
Sequence of High affinity nerve growth factor receptor (Homo sapiens) (P04629 33-796 limits assumed): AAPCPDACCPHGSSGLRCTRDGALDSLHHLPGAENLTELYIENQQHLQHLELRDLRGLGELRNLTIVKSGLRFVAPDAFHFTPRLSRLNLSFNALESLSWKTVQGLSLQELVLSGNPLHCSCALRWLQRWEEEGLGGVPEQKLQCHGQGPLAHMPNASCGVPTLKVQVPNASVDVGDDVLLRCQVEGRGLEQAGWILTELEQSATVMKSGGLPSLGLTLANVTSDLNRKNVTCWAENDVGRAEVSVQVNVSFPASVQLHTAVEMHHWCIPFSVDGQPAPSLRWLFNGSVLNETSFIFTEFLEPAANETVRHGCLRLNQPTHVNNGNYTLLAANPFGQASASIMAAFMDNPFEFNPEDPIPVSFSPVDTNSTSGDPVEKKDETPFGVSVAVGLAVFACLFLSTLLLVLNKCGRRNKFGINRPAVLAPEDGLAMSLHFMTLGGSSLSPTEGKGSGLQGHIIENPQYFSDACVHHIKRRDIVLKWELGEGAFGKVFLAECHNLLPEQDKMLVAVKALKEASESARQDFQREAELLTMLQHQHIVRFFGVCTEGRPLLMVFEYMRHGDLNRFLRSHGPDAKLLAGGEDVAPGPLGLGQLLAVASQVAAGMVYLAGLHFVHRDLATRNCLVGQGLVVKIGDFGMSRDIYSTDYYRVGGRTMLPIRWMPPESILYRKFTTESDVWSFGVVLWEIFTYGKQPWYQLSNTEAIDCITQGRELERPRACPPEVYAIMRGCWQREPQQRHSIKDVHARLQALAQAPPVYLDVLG
Sequence of Serine/threonine-protein kinase WNK2 (Homo sapiens) (Q9Y3S1 whole entry): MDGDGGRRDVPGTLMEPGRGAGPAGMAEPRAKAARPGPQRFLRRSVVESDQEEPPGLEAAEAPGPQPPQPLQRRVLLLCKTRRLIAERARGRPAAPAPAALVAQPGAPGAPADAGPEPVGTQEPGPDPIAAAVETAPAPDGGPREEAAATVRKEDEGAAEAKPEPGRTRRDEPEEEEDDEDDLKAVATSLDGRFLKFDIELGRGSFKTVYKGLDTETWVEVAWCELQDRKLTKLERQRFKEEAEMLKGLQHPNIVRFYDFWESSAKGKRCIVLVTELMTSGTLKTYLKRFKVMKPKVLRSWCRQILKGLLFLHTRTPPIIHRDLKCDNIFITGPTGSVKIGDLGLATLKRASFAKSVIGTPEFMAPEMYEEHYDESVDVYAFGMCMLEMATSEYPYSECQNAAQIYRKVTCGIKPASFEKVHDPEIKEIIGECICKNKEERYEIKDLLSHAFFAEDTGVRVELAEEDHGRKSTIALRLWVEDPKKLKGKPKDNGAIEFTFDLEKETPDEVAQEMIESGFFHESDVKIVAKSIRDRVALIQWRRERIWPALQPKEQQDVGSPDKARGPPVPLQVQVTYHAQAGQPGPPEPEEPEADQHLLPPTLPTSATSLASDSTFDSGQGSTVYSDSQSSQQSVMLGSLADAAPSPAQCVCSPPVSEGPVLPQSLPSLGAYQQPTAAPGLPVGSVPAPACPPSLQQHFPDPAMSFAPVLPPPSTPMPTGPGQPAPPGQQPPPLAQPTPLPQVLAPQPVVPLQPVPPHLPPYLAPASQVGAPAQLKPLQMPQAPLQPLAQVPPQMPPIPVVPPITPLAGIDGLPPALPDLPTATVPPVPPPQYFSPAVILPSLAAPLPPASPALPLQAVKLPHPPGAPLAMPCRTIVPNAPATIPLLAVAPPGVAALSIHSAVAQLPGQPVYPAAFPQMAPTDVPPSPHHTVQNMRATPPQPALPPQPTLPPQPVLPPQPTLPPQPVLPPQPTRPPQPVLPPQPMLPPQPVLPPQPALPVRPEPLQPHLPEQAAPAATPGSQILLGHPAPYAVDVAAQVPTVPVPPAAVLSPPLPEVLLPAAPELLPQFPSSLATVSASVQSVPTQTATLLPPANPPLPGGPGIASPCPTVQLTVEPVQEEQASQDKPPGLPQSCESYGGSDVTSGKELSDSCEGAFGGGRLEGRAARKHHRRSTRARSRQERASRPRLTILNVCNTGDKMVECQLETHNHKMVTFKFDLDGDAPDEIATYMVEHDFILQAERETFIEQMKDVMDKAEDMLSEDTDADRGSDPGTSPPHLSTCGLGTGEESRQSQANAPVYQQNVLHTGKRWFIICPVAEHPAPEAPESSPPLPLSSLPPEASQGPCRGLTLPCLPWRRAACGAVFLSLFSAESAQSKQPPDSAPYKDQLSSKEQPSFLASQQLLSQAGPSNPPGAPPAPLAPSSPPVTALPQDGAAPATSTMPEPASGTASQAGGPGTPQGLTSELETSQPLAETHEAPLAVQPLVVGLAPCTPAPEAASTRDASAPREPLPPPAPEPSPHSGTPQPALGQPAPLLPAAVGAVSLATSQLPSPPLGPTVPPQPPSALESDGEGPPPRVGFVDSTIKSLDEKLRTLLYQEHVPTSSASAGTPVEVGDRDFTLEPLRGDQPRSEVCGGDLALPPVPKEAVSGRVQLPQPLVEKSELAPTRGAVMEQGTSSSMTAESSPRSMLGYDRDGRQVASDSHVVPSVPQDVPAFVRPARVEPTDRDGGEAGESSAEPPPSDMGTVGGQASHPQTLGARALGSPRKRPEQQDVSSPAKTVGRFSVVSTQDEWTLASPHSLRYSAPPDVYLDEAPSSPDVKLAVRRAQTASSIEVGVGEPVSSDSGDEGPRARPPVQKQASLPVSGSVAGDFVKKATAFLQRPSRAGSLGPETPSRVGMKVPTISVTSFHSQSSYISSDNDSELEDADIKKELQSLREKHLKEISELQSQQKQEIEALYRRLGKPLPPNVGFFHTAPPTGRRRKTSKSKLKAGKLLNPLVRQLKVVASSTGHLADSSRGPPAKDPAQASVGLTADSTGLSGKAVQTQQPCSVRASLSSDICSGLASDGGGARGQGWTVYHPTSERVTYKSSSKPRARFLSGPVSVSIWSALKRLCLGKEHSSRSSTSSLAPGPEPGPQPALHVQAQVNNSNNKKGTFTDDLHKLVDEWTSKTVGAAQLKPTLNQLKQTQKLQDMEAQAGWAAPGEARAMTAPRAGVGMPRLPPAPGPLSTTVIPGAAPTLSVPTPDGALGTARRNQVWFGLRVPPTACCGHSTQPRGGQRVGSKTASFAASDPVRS

`CCN1/C(=C/C(C)=O)Sc2ccc(OC)cc21` was tested, and the residual activity [1] was 75%, the residual activity [2] was 81% and the residual activity [3] was 77%. For the same molecule, the residual activity [4] was 76% (inactive).

Molecule `Nc1nccc(-c2c(-c3ccc(F)cc3)ncn2C2CCNCC2)n1` has a residual activity [5] of 77%, a residual activity [6] of 100% and a residual activity [7] of 74%. It also gave a residual activity [8] of 118%, a residual activity [9] of 61% and a residual activity [2] of 83%. For the same molecule, the residual activity [3] was 64%.

Work on `COc1ccc(-c2cnc3c(-c4ccsc4)cnn3c2)cc1` yielded a residual activity [10] of 98%, a residual activity [11] of 96% and a residual activity [6] of 76%. For the same molecule, the residual activity [7] was 88%, the residual activity [8] was 66% and the residual activity [9] was 73%. It also gave a residual activity [2] of 70%, a residual activity [3] of 83% and a residual activity [12] of 99%. For the same molecule, the residual activity [13] was 96%, the residual activity [14] was 96% and the residual activity [15] was 90%.

Molecule `CSc1nc(-c2ccc(F)cc2)c(-c2ccnc(NC(C)c3ccccc3)c2)[nH]1` (configuration not stated) has a residual activity [1] of 101%, a residual activity [5] of 63% and a residual activity [16] of 91%. For the same molecule, the residual activity [17] was 41%, the residual activity [7] was 39% and the residual activity [8] was 3%. The residual activity [9] was 1%, the residual activity [2] was 86% and the residual activity [3] was 86%. The residual activity [18] was 93%.

`O=C(c1ccccc1)c1ccc(N2CCOCC2)cc1O` showed a residual activity [1] of 99%, a residual activity [19] of 96% and a residual activity [5] of 77%. For the same molecule, the residual activity [17] was 80%, the residual activity [6] was 76% and the residual activity [7] was 71%. The residual activity [8] was 131%, the residual activity [9] was 113% and the residual activity [2] was 82%. For the same molecule, the residual activity [3] was 70%, the residual activity [13] was 94% and the residual activity [15] was 92%. The residual activity [20] was 98% (inactive), the residual activity [18] was 94% and the residual activity [4] was 115% (inactive).

With `COc1cc2nccc(Oc3ccc(NC(=O)Nc4cc(C)on4)c(Cl)c3)c2cc1OC` the residual activity [6] was 2%, the residual activity [7] was 0% and the residual activity [8] was 42%. It also gave a residual activity [9] of -10%, a residual activity [2] of 98% and a residual activity [3] of 45%. The residual activity [12] was 97%, the residual activity [13] was 99% and the residual activity [20] was 103% (inactive). For the same molecule, the residual activity [4] was 100% (inactive).

`N#C/C(=C1/Nc2ccccc2S1)c1ccnc(NCCc2cccnc2)n1` gave a residual activity [1] of 68%, a residual activity [19] of 79% and a residual activity [5] of 17%. The residual activity [6] was 56%, the residual activity [7] was 11% and the residual activity [8] was 76%. For the same molecule, the residual activity [9] was 44% and the residual activity [4] was 63% (inactive).

In the case of `O=c1c(-c2ccc(F)cc2)c(-c2ccncc2)[nH]n1-c1ccc(Cl)cc1`, the residual activity [11] is reported as 78%, the residual activity [17] is reported as 75% and the residual activity [13] is reported as 102%. For the same molecule, the residual activity [20] was 100% (inactive) and the residual activity [18] was 99%.

`O=C1Nc2ccccc2/C1=C\c1c(Cl)[nH]c2ccccc12` was tested, and the residual activity [10] was 81%, the residual activity [1] was 78% and the residual activity [17] was 47%. The residual activity [6] was 85%, the residual activity [7] was 34% and the residual activity [8] was 87%. The residual activity [9] was 57%, the residual activity [2] was 83% and the residual activity [3] was 74%. For the same molecule, the residual activity [20] was 76% (inactive) and the residual activity [18] was 28%.

`O=C(Nc1ccc(Cl)cc1)c1ccccc1NCc1ccncc1` showed a residual activity [17] of 79%, a residual activity [8] of 117% and a residual activity [9] of 99%. For the same molecule, the residual activity [12] was 102%.

With `O=C(Nc1nc2ccccc2n1CCN1CCOCC1)c1cccc([N+](=O)[O-])c1` the residual activity [1] was 87%, the residual activity [16] was 80% and the residual activity [17] was 40%. The residual activity [6] was 20%, the residual activity [7] was 29% and the residual activity [8] was 46%. The residual activity [9] was 15%, the residual activity [2] was 104% and the residual activity [3] was 77%. For the same molecule, the residual activity [14] was 103% and the residual activity [15] was 83%.
